In PubChem BioAssay:
A number with no mark means an inactive call. For some of these results: Results with a measured potency or affinity are listed apart. Active and inactive are the calls of the source. Unless noted, no rule for the calls is given here.

Experiments:
[1] = antimalarial activity against Dd2 strain (AID 2302;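 active = growth inhibition above 50% at the single 2 µM test dose, taken to imply half-maximal potency below 2 µM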;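 also: 0% = DMSO untreated growth and 100% = chloroquine plus artemisinin killed control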); settings: P. falciparum Dd2 in RBCs, LDH growth readout, 72 h; at 2 µM; stronger effect = higher value
[2] = HepG2 cytotoxicity, primary screen, cytotoxicity control for P. falciparum antimalarial project, cell-based, ATP luminescence (AID 2303;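 active = inhibition above 50%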;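 also: 0% = DMSO wells and 100% = digitonin-killed cells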); settings: HepG2 viability, 24-48 h, at 10 µM, stronger effect = higher value
[3] = target: L-lactate dehydrogenase (Plasmodium falciparum (isolate CDC / Honduras)) (UniProt Q27743); assay: PfLDH activity inhibition – cell lysate, 3D7 strain, counter-screen for P. falciparum growth inhibition project (AID 2304);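 also: 0% = vehicle and 100% = reference inhibitor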; settings: P. falciparum 3D7 crude extract, LDH APAD/NBT absorbance; at 2 µM; stronger effect = higher value
Sequence of L-lactate dehydrogenase (Plasmodium falciparum (isolate CDC / Honduras)) (Q27743 whole entry, looked up): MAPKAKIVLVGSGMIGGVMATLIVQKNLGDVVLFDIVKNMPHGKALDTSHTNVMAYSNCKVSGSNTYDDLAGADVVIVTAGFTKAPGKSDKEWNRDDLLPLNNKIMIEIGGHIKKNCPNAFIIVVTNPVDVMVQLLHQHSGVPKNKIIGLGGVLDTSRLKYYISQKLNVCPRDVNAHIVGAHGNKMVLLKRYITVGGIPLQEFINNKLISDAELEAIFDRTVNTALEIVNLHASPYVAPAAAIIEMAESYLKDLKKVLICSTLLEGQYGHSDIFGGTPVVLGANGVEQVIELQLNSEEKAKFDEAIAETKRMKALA

[4] = inhibition of 3D7 malaria parasite growth – strain 3D7 (AID 2306);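 also: 0% = DMSO wells and 100% = chloroquine plus artemisinin control wells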; settings: P. falciparum 3D7 erythrocytic growth, LDH absorbance, 72 h; at 2 µM; stronger effect = higher value
[5] = target: Calcium-dependent protein kinase 1 (Plasmodium falciparum (isolate 3D7)) (UniProt P62344); assay: PfCDPK1 kinase inhibitors, biochemical, TCAMS library (AID 1159585; cut-off not given, nearly all actives have IC50 up to about 0.98 µM;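 also: inhibitors leave more ATP so luminescence rises with inhibition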); settings: recombinant PfCDPK1, Kinase-Glo ATP depletion luminescence
Sequence of Calcium-dependent protein kinase 1 (Plasmodium falciparum (isolate 3D7)) (P62344 whole entry, looked up): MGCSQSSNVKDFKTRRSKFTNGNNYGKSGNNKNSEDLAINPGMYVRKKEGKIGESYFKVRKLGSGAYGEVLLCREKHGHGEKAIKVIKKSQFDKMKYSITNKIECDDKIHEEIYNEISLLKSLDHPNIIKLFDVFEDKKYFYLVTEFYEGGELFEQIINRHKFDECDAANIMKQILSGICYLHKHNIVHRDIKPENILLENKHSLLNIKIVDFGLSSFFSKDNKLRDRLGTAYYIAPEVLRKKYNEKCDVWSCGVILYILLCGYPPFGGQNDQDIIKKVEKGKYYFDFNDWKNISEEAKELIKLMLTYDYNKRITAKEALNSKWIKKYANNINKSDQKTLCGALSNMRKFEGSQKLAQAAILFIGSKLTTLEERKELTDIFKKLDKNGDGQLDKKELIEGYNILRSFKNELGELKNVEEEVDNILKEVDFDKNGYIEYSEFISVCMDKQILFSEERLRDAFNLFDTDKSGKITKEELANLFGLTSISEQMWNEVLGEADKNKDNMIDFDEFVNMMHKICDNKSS

[6] = target: Plasmodium falciparum protein kinase 6 (PK6, PF3D7_1337100) (UniProt Q8IDW1); assay: PfPK6 kinase inhibitors, biochemical, TCAMS library (AID 1159586); settings: recombinant PfPK6, Kinase-Glo ATP depletion luminescence
Sequence of Plasmodium falciparum protein kinase 6 (PK6, PF3D7_1337100) (Q8IDW1 1-305): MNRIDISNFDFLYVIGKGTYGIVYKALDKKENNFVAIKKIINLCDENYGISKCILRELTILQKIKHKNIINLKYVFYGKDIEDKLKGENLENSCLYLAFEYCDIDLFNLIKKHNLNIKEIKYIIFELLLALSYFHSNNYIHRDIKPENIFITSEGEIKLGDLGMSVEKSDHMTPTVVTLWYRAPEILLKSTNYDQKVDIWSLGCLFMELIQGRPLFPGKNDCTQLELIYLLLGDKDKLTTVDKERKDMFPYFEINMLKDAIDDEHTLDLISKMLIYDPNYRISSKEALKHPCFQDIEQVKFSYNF

[7] = target: Protein kinase 7 (PK7), Plasmodium falciparum 3D7 (PF3D7_0213400) (UniProt Q7YTF7); assay: inhibition of Plasmodium PK7 catalytic activity – biochemical, TCAMS antimalarial set, Kinase-Glo luminescence (AID 1159587); settings: recombinant PfPK7, Kinase-Glo ATP depletion luminescence
Sequence of Protein kinase 7 (PK7), Plasmodium falciparum 3D7 (PF3D7_0213400) (Q7YTF7 1-343): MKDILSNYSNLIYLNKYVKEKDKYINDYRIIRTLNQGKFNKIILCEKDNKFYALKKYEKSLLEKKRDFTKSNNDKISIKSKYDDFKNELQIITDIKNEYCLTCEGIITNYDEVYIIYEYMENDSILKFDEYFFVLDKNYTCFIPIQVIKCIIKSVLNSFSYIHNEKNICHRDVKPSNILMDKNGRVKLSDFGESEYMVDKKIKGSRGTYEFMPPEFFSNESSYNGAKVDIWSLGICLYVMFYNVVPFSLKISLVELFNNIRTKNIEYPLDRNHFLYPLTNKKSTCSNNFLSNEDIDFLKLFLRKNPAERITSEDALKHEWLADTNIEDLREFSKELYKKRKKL

[8] = target: Calcium-dependent protein kinase 4 (Plasmodium falciparum (isolate 3D7)) (UniProt Q8IBS5); assay: PfCDPK4 kinase inhibitors, biochemical, TCAMS library (AID 1159588; cut-off not given, nearly all actives have IC50 up to about 0.91 µM); settings: recombinant PfCDPK4, Kinase-Glo ATP depletion luminescence
Sequence of Calcium-dependent protein kinase 4 (Plasmodium falciparum (isolate 3D7)) (Q8IBS5 whole entry, looked up): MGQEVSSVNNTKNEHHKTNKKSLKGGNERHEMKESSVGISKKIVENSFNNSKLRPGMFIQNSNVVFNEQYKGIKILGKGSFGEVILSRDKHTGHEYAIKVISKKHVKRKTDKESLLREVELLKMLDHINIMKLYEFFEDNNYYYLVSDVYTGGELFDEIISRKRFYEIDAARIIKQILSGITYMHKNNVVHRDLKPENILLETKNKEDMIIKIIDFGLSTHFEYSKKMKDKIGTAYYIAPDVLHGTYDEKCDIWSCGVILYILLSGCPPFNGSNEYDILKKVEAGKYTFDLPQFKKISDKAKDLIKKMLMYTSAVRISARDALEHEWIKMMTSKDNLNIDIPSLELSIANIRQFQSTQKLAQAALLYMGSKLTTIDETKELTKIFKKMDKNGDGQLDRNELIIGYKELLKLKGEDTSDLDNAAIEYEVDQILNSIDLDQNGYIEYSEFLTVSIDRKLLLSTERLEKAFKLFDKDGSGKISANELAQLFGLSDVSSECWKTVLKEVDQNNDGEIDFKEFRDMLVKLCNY

Compound | growth inhibition [1] | inhibition [2] | inhibition [3] [%] | growth inhibition [4] | outcome [5] | outcome [6] | outcome [7] | outcome [8]
CN(C)CCN(C)Cc1cccc(-c2ccc3c(Nc4ccc(F)cc4Cl)ccnc3c2)c1 | 100% (active) | 53% (active) | 0 | 101% (active) | inactive | inactive | inactive | inactive
C=CCN(c1ccc(OC)cc1)S(=O)(=O)c1ccc(Cl)c(C(=O)Nc2cccc(C#N)c2)c1 | 73% (active) | 6% | 6 | 96% (active) | inactive | inactive | inactive | inactive
CC[C@H](C)CNC(=O)c1ccc(-c2cccc(CN3CCC(N4CCCC4)CC3)c2)nc1 | 7% | -1% | -7 | 91% (active) | inactive | inactive | inactive | inactive
CCN1CCC(N(Cc2ccc(-c3ccc(C(F)(F)F)s3)cc2)C(=O)Cn2c(CCc3cccc(F)c3F)nc(=O)c3ccccc32)CC1 | 95% (active) | 47% | 7 | 93% (active) | inactive | inactive | inactive | inactive
O=C(/C=C/c1ccc(Cl)c(Cl)c1)NC1CCC(CN2CCC(Cc3cc4ccccc4[nH]3)CC2)CC1 (centres undefined) | 74% (active) | 99% (active) | -8 | 100% (active) | inactive | inactive | inactive | inactive
CC(NC(=O)NC1CCC(CCN2CCCc3ccccc32)CC1)c1cccc2ccccc12 (centres undefined) | 83% (active) | -4% | -1 | 90% (active) | inactive | inactive | inactive | inactive
Cc1ccc(F)cc1S(=O)(=O)N1CCCCC(c2ccc(C(F)(F)F)cc2)=N1 | 75% (active) | 8% | 7 | 82% (active) | inactive | inactive | inactive | inactive
CCC(C)(C)c1ccc(OCC(O)CN2CCCCC2)c(C(C)(C)CC)c1 (centres undefined) | 26% | 14% | -9 | 91% (active) | inactive | inactive | inactive | inactive
CCCCCCOc1ccc(C(N)=NCc2ccccc2)c2c1CCCC2 | 35% | 62% (active) | -3 | 96% (active) | inactive | inactive | inactive | inactive
COc1ccc2c(=O)ccn(CCN3CCC(NCc4ccc5c(n4)NC(=O)CS5)CC3)c2c1 | 99% (active) | 7% | 1 | 98% (active) | inactive | inactive | inactive | inactive
Clc1ccc(OCc2ccccc2)c(-c2nc(-c3nc4ncc(Br)cc4[nH]3)cs2)c1 | 77% (active) | -7% | -2 | 101% (active) | inactive | inactive | inactive | inactive
Cc1cc(Nc2ccncc2)n2nc(C)c(-c3ccc(Cl)cc3)c2n1 | 99% (active) | -9% | 2 | 101% (active) | inactive | inactive | inactive | inactive
COc1ccc(NC(=O)/C=C/c2ccc(Cl)c(Cl)c2)cc1N1CCN(C)CC1 | 20% | 23% | -3 | 90% (active) | inactive | inactive | inactive | inactive
CN(C)c1ccc(C=C2SC(=N)N(c3nccs3)C2=O)cc1 | 50% (active) | 38% | 2 | 97% (active) | inactive | inactive | inactive | inactive
O=C(/C=C/c1ccc(Cl)c(Cl)c1)NCCCCCCN1CCCN(C(=O)Nc2cc(F)cc(F)c2)CC1 | -1% | 25% | -6 | 99% (active) | inactive | inactive | inactive | inactive
COc1cc2c(c(Cl)c1OC)CCN(Cc1ccccc1)CC2c1ccc(NC(=O)C(F)(F)F)cc1 (centres undefined) | 79% (active) | 0% | -2 | 85% (active) | inactive | inactive | inactive | inactive
Cc1nc(N)nc(N)c1OCCCCOc1ccccc1 | 4% | 62% (active) | -1 | 94% (active) | inactive | inactive | inactive | inactive
Cn1ccc2c3c(N)nc(N)nc3ccc21 | 17% | 59% (active) | 6 | 91% (active) | inactive | inactive | inactive | inactive
CC1(C)CCC(C)(C)c2c1ccc(C1CCN(CCCCNC(=O)c3ccc(-c4ccc(C#N)cc4)cc3)CC1)c2OCC(N)=O | 100% (active) | 99% (active) | -3 | 102% (active) | inactive | inactive | inactive | inactive

Compound | growth inhibition [1] | inhibition [2] | inhibition [3] [%] | growth inhibition [4] | outcome [5] | outcome [6] | outcome [7] | outcome [8]
CC[C@H](C)CNC(=O)c1ccnc(-c2cccc(CN3CCC(N4CCCC4)CC3)c2)c1 | 12% | -8% | -2 | 97% (active) | inactive | inactive | inactive | inactive
COc1cc2nc(NCC3CCCO3)n3nc(-c4ccccc4)nc3c2cc1OC (centres undefined) | 97% (active) | -9% | -7 | 92% (active) | inactive | inactive | inactive | inactive
C=C[C@H]1CN(CCCCCCC)CC[C@H]1CC(=O)Nc1cnnc2ccc(OC)cc12 | 100% (active) | 12% | 3 | 101% (active) | inactive | inactive | inactive | inactive
Cc1cccc2[nH]c(-c3ccc(-c4ccc(CN5CCN(CCN6CCOCC6)CC5)cc4)s3)nc12 | 99% (active) | 41% | 3 | 100% (active) | inactive | inactive | inactive | inactive
CCN(CC)CCN(Cc1ccc(-c2ccc(C(F)(F)F)cc2)cc1)C(=O)Cn1c(CCc2cc(F)cc(F)c2)nc(=O)c2ccccc21 | 80% (active) | 30% | 2 | 91% (active) | inactive | inactive | inactive | inactive
CN(C)CCNCc1cccc(-c2cccc(-c3nc4ccccc4[nH]3)c2)c1 | 63% (active) | 7% | -3 | 101% (active) | inactive | inactive | inactive | inactive
COc1ccc2ncc(F)c([C@H](O)CN3CCC(NCc4ccc5c(c4)OCCO5)CC3)c2c1 | 99% (active) | 1% | -5 | 102% (active) | inactive | inactive | inactive | inactive
COc1ccc2nccc([C@@H](O)CN3CCC(NCc4ccc5c(c4)oc(=S)n5C)CC3)c2c1 | 68% (active) | 14% | -6 | 100% (active) | inactive | inactive | inactive | inactive
O=C(Nc1ccc(-c2nc3ccccc3[nH]2)cc1)C1CCN(Cc2cccc(F)c2F)CC1 | 51% (active) | 23% | 2 | 97% (active) | inactive | inactive | inactive | inactive
Cc1noc(C)c1-c1ccc2c(Nc3ccc(C(F)(F)F)cc3)c(C(N)=O)cnc2c1 | 95% (active) | 1% | 6 | 100% (active) | inactive | inactive | inactive | inactive
NC(=O)CNC(=O)CCCN=C(N)N | -2% | 20% | 5 | 101% (active) | inactive | inactive | inactive | inactive
NC1CCN(c2nc(NCCc3ccc(O)cc3)nc(NCc3ccccc3-c3ccc(C(F)(F)F)cc3)n2)CC1 | 72% (active) | 18% | 1 | 100% (active) | inactive | inactive | inactive | inactive
O=S(=O)(Nc1ccc2nccc(N3CCNCC3)c2c1)c1ccc(-c2ccccc2)cc1 | -1% | -3% | -2 | 101% (active) | inactive | inactive | inactive | inactive
COc1ccc(C(=O)CCC(=O)N(Cc2ccc(-c3ccc(CNCCc4ccc(S(C)(=O)=O)cc4)cn3)cc2)C(C)CN(C)C)cc1F (centres undefined) | 85% (active) | 13% | -8 | 98% (active) | inactive | inactive | inactive | inactive
COc1cc(C(=O)NCc2nn(CCN3CCC(N4CCCC4)CC3)cc2-c2ccc(Cl)c(Cl)c2)cc(OC)c1OC | -8% | 16% | -1 | 97% (active) | inactive | inactive | inactive | inactive
CCCCC(=O)Nc1ccc(Nc2nc(C)cc(N3CCCC3)n2)cc1 | 67% (active) | 38% | 4 | 101% (active) | inactive | inactive | inactive | inactive
O=C(Nc1ccc([N+](=O)[O-])cc1Cl)c1cc(Br)cc(Cc2ccccc2)c1O | 96% (active) | 75% (active) | -1 | 84% (active) | inactive | inactive | inactive | inactive
CCCCCCCc1c(C)[nH]c2ccccc2c1=O | 96% (active) | -14% | -7 | 98% (active) | inactive | inactive | inactive | inactive
CC(C)=C(C(=O)OCc1ccccc1)N1C(=O)[C@@H](NC(c2ccccc2)(c2ccccc2)c2ccccc2)[C@H]1[S@@](=O)CC(=O)OC(C)(C)C | 78% (active) | -2% | -4 | 92% (active) | inactive | inactive | inactive | inactive
